Source: PubChem BioAssay (Tox21)
Records with an inconclusive call do not appear. Calls of active or inactive are those of the source. Unless noted, the call rests on the fitted dose curve.

Tests used:
[1] = Nuclear factor erythroid 2-related factor 2/antioxidant responsive element (Nrf2/ARE) small molecule agonists: qHTS cell viability counter screen in human keratinocytes (AID 1919968; active means well fitted curve in the direction sought with a large enough effect in the repeat runs; an effect the other way counts as inactive or inconclusive; further: nearly all actives have a fitted effect of over 55% in size; further: potency means the concentration at half of the fitted maximal effect)
Summary of the method: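 KeratinoSens cells (HaCaT keratinocytes stably carrying an ARE-luciferase reporter) were seeded at 1,500 cells/well and rested 5 h at 37 C/5% CO2. They were then exposed to compounds in DMSO for 23 h. Viability was read by CellTiter-Fluor fluorescence after 1 h.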

[2] = biological target: KiSS-1 receptor (Homo sapiens) (UniProt Q969F8); assay: Human kisspeptin (KISS1R) small molecule agonists, calcium flux assay in KISS1R-HEK293 cells (AID 1920064; active means well fitted curve in the direction sought with a large enough effect in the repeat runs; an effect the other way counts as inactive or inconclusive)
Summary of the method: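 HEK293 cells stably expressing human KISS1R were plated 18 h at 37 °C, loaded with calcium dye for 1 h at 37 °C, then given compound by pin tool. Fluorescence (Ex/Em 480/540) was read kinetically for 3 min.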

[3] = G protein-coupled receptor (GPCR) small molecule agonists, calcium flux assay: HEK293 wild type cell line counter screen (AID 1920065)
Summary of the method: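 Cells were plated and cultured 18 h at 37 C/5% CO2, then loaded with calcium dye for 1 h at 37 C. Compounds in DMSO were pin-transferred in agonist mode, and fluorescence (Ex/Em 480/540) was read kinetically for 3 min at 1 s intervals.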

[4] = p53 small molecule agonists, cell-based qHTS assay with human liver microsomes: qHTS cell viability counter screen (AID 1963579); further: nearly all actives have a fitted effect of over 45% in size; further: potency means the concentration at half of the fitted maximal effect
Summary of the method: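 Viability of p53RE-bla cells is measured as CellTiter-Glo luminescence following a 16 h, 37 C incubation with compound, liver microsomes from human donors and NADPH.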

[5] = p53 small molecule agonists, cell-based qHTS assay with rat liver microsomes: qHTS cell viability counter screen (AID 1963580); further: nearly all actives have a fitted effect of over 45% in size; further: potency means the concentration at half of the fitted maximal effect
Summary of the method: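 Intracellular ATP, by CellTiter-Glo luminescence, defines viability. HCT-116 p53RE-bla cells, 4,000 per well, were compound-treated in the presence of rat liver microsomes and NADPH for 16 h at 37 C.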

[6] = p53 small molecule agonists, cell-based qHTS assay: qHTS cell viability counter screen (AID 1963581); further: nearly all actives have a fitted effect of over 45% in size
Summary of the method: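 p53RE-bla HCT-116 cells were exposed to compounds for 16 h at 37 C; after the beta-lactamase FRET read in the same wells, CellTiter-Glo was added and luminescence (intracellular ATP) read after 30 min at room temperature.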

[7] = biological target: 5-hydroxytryptamine receptor 2A (Homo sapiens) (UniProt P28223); assay: 5-hydroxytryptamine receptor 2A (HTR2A) small molecule antagonists, cell-based qHTS assay (AID 1963586); further: nearly all actives have a fitted effect of over 45% in size
Summary of the method: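 Antagonist-mode intracellular calcium assay: DOI (4 nM) added after 5 min compound pre-incubation at room temperature to dye-loaded HTR2A-CHO cells. Fluorescence followed for 3 min, sampled every second.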

[8] = biological target: 5-hydroxytryptamine receptor 2A (Homo sapiens) (UniProt P28223); assay: 5-hydroxytryptamine receptor 2A (HTR2A) small molecule agonists, cell-based qHTS assay (AID 1963587); further: nearly all actives have a fitted effect of over 30% in size; further: potency means the concentration at half of the fitted maximal effect
Summary of the method: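 Kinetic calcium-flux fluorescence (2 min, 1 sec intervals) after compound addition in agonist mode. HTR2A-CHO cells were cultured 18 h, then dye-loaded 1 h at 37 C.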

[9] = biological target: Muscarinic acetylcholine receptor M1 (Homo sapiens) (UniProt P11229); assay: Cholinergic receptor muscarinic 1 (CHRM1) small molecule antagonists, cell-based qHTS assay (AID 1963588); further: nearly all actives have a fitted effect of over 40% in size; further: potency means the concentration at half of the fitted maximal effect
Summary of the method: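 CHRM1-CHO calcium-flux assay, antagonist mode. Cells were seeded 18 h, dye-loaded 1 h at 37 C and given compound for 5 min at RT, then acetylcholine was added at 50nM. FDSS fluorescence was read 3 min; 15 concentrations, three runs.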

[10] = biological target: Muscarinic acetylcholine receptor M1 (Homo sapiens) (UniProt P11229); assay: Cholinergic receptor muscarinic 1 (CHRM1) small molecule agonists, cell-based qHTS assay (AID 1963589); further: nearly all actives have a fitted effect of over 35% in size
Summary of the method: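 CHO cells stably expressing human CHRM1, seeded 18 h at 37 C/5% CO2, dye-loaded 1 h at 37 C, then given compound in agonist mode; intracellular calcium fluorescence read kinetically at 1 s intervals. Fifteen concentrations, three independent runs.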

[11] = cAMP Responsive Elements (CRE) small molecule agonists, cell-based qHTS assay (AID 1963590)
Summary of the method: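 CRE-bla HEK 293T cells in DMEM with 10% dialyzed FBS, NEAA, pyruvate and 25 mM HEPES were plated 18 h at 37 C/5% CO2, then exposed to compounds in DMSO for 3 h before LiveBLAzer B/G FRET substrate addition.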

[12] = cAMP Responsive Elements (CRE) small molecule antagonists, cell-based qHTS assay (AID 1963591; active means well fitted inhibition curve with a large enough effect in the signal ratio in the repeat runs, not every such curve was filed as active; the % refers to the signal ratio)
Summary of the method: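 CRE-bla HEK293T cells were plated 18 h at 37 °C/5% CO2, pinned with compound in DMSO, then stimulated with NKH477 at 0.25 uM final for 3 h. LiveBLAzer B/G FRET substrate was added and plates incubated 2 h at room temperature.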

[13] = biological target: Beta-2 adrenergic receptor (Homo sapiens) (UniProt P07550); assay: Adrenergic beta2 receptor (ADRB2) small molecule antagonists, cell-based qHTS assay (AID 1963592); further: series mostly up to about 92 µM; nearly all actives have a fitted effect of over 50% in size
Summary of the method: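 Cells (CHO, stable ADRB2 overexpression) incubated 18-20hr at 37C; compounds added from DMSO; agonist mix (1nM isoproterenol, 100uM IBMX, 25uM Ro-20-1724) added; 0.5hr RT; d2-cAMP and anti-cAMP-cryptate added; 1hr RT; 665/615 nm read.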

[14] = biological target: D(2) dopamine receptor (Homo sapiens) (UniProt P14416); assay: Dopamine D2 receptor (DRD2) small molecule antagonists, cell-based qHTS assay (AID 1963595; active means well fitted inhibition curve with a large enough effect in the signal ratio in the repeat runs, with a control signal flat; the % refers to the signal ratio)
Summary of the method: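 HEK293 cells stably expressing DRD2 were preincubated with 0.1 mM Ro20-1724, then with compound for 10 min at room temperature. Cells were stimulated with 200 nM NKH477 plus 12 nM quinpirole for 30 min, and cAMP was read by HTRF.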

[15] = p53 small molecule agonists, cell-based qHTS assay with human liver microsomes (AID 1963577);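 further: p53 response element beta-lactamase reporter cells with liver microsomes plus NADPH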
Summary of the method: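 HLM-supplemented p53RE-bla reporter assay: 16 h compound exposure at 37 C, microsomes and NADPH each 0.5 mg/mL final, read by fluorescence intensity.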

[16] = p53 small molecule agonists, cell-based qHTS assay with rat liver microsomes (AID 1963578)
Summary of the method: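 Quantitative HTS of the Tox21 10K library: p53RE-bla cells, rat liver microsomes plus NADPH at 0.5 mg/mL final each, 16 h at 37 C, beta-lactamase fluorescence detection.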

[17] = p53 small molecule agonists, cell-based qHTS assay (AID 1963582; active means well fitted activation curve with a large enough effect in the signal ratio in the repeat runs, not every such curve was filed as active; the % refers to the signal ratio)
Summary of the method: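 p53RE-bla beta-lactamase reporter cells rested 5 h at 37 C/5% CO2, then received compounds in DMSO by pin transfer and were incubated 16 h at 37 C. LiveBLAzer B/G FRET substrate was loaded for 2 h at room temperature before fluorescence reading.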

[18] = biological target: D(2) dopamine receptor (Homo sapiens) (UniProt P14416); assay: Dopamine D2 receptor (DRD2) small molecule agonists, cell-based qHTS assay (AID 1963594); further: nearly all actives have a fitted effect of over 35% in size
Summary of the method: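 cAMP accumulation in DRD2-HEK293 cells measured by HTRF after 1 h detection; compounds added 10 min before NKH477 (200nM […]) forskolin-analogue stimulation, 30 min at room temperature, with Ro20-1724 present at 0.1 mM final.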

[19] = biological target: Gonadotropin-releasing hormone receptor (Homo sapiens) (UniProt P30968); assay: Human gonadotropin-releasing hormone receptor (GnRHR) small molecule agonists, calcium flux assay in GnRHR-HEK293 cells (AID 1920063); further: nearly all actives have a fitted effect of over 35% in size
Summary of the method: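 HEK293 cells stably expressing human GnRHR were plated 18 h at 37 °C, loaded with calcium dye 1 h at 37 °C, then given compound in agonist mode; fluorescence (Ex/Em 480/540) read kinetically for 3 min at 1 s intervals.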

Measured: Potency

Sequence of KiSS-1 receptor (Homo sapiens) (Q969F8 whole entry, looked up): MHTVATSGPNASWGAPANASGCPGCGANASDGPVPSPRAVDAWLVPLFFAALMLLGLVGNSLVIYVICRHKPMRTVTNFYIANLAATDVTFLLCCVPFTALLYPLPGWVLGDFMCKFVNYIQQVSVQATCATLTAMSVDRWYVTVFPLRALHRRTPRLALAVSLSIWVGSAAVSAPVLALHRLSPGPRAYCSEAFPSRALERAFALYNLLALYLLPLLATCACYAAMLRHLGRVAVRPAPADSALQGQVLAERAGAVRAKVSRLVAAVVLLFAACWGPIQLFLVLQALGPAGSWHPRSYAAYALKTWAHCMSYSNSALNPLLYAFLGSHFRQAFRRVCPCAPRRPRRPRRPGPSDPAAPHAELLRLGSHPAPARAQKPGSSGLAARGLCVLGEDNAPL
Sequence of Muscarinic acetylcholine receptor M1 (Homo sapiens) (P11229 whole entry, looked up): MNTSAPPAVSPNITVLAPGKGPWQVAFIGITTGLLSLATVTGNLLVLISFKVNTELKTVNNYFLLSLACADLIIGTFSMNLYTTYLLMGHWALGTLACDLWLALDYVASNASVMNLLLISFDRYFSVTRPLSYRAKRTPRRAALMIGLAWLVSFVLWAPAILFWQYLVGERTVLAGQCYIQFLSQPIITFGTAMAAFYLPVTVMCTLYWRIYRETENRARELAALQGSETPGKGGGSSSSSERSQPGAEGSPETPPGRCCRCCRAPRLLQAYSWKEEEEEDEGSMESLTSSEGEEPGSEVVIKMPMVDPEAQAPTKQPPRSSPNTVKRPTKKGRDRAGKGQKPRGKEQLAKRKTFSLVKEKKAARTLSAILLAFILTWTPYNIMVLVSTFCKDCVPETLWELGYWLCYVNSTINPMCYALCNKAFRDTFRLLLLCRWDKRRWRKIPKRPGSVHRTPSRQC
Sequence of D(2) dopamine receptor (Homo sapiens) (P14416 whole entry, looked up): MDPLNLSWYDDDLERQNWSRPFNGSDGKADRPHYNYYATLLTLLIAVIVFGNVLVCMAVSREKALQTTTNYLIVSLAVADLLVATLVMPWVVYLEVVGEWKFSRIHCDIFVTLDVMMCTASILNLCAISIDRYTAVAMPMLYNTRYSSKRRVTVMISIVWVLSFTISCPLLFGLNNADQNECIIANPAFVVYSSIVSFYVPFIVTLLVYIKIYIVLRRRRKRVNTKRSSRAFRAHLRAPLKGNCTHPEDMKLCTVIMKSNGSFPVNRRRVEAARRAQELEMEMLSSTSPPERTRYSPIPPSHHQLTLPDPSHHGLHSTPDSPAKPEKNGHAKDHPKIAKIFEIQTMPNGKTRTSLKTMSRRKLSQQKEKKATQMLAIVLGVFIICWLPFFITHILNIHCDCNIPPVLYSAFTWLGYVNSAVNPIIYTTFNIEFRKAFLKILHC
Sequence of 5-hydroxytryptamine receptor 2A (Homo sapiens) (P28223 whole entry, looked up): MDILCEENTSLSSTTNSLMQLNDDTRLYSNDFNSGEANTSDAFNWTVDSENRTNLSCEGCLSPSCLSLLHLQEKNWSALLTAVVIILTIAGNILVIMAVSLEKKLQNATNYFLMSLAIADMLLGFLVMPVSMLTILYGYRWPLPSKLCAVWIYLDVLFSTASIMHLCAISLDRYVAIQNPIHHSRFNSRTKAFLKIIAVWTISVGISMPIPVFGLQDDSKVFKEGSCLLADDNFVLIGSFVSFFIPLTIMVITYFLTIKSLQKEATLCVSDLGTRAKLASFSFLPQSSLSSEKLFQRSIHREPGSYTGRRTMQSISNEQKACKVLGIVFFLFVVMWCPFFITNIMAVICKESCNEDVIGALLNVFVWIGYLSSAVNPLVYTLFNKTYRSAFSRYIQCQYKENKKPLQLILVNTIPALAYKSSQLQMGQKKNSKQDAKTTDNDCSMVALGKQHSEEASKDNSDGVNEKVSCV
Sequence of Beta-2 adrenergic receptor (Homo sapiens) (P07550 whole entry, looked up): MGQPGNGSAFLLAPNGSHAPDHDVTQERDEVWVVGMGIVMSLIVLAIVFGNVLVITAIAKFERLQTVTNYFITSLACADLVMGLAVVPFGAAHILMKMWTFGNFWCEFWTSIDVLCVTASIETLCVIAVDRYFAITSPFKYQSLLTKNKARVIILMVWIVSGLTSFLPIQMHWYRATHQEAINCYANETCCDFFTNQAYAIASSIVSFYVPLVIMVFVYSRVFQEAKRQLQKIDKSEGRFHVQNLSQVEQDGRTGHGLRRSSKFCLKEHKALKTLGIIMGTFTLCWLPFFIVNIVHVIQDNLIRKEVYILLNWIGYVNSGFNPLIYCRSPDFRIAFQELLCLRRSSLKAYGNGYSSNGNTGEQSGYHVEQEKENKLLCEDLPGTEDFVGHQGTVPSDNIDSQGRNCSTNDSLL
Sequence of Gonadotropin-releasing hormone receptor (Homo sapiens) (P30968 whole entry, looked up): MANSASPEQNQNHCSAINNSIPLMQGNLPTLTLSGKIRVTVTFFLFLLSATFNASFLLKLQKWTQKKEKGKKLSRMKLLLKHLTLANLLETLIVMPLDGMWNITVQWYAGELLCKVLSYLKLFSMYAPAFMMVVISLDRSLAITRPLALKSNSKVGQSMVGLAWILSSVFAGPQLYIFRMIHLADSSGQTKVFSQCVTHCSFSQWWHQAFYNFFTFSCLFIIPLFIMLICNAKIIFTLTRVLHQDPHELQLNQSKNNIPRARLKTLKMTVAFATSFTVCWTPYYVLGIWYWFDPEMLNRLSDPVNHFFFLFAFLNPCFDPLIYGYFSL

C[C@H]1CC[C@@H]2[C@@H](C)[C@H]3[C@H](C[C@H]4[C@@H]5CC=C6CC(O[C@@H]7O[C@H](CO)[C@H](O)[C@H](O[C@@H]8O[C@H](CO)[C@@H](O)[C@H](O)[C@H]8O)[C@H]7O[C@H]7O[C@@H](C)[C@H](O)[C@@H](O)[C@H]7O)CC[C@]6(C)[C@H]5CC[C@]34C)N2C1 (some centres undefined)
active: [1] 22.4 µM | [8] 63.7 µM
not listed: [15] | [16] | [17] | [18] | [19]
inactive: all other assays above

CCC1(c2ccccc2)C(=O)NC(=O)NC1=O
not listed: [7] | [8] | [9] | [10] | [19]
inactive: all other assays above

CC(C)N(C(=O)SC/C(Cl)=C/Cl)C(C)C
not listed: [9] | [13] | [19]
inactive: all other assays above

COC(=O)c1cc(Oc2ccc(Cl)cc2Cl)ccc1[N+](=O)[O-]
active: [9] 0.0375 µM
not listed: [2] | [13] | [17]
inactive: all other assays above

CCCCCCCCc1ccc(O)cc1
active: [1] 43.5 µM | [4] 36.6 µM | [5] 48.8 µM
inactive: [2] | [3] | [15] | [11] | [13]

Cc1ncc(C[n+]2csc(CCO)c2C)c(N)n1
not listed: [5] | [15] | [19]
inactive: all other assays above

CC(=O)O.CC(=O)O.CC(=O)O.CC(=O)O.CC(=O)O.CC(=O)O.CC(=O)O.O.O.[Cr].[Cr].[Cr]
not listed: [2] | [7] | [10] | [15] | [16] | [17]
inactive: all other assays above

CC(C)(CCl)C(=O)Cl
active: [4] 18.2 µM
not listed: [3] | [10] | [19]
inactive: all other assays above

C=CCN1CC[C@]23c4c5ccc(O)c4O[C@H]2C(=O)CC[C@@]3(O)[C@H]1C5
not listed: [7] | [8] | [9] | [10] | [15] | [16] | [17] | [19]
inactive: all other assays above
